This is a sample that favours compounds with a hit; in the whole collection about 2.1% have one here.
ERAP1 inh – human ERAP1 aminopeptidase inhibitors, primary screen, biochemical, single point, plate reader. Endoplasmic reticulum aminopeptidase 1 (Homo sapiens), Q9NZ08. recombinant ERAP1, Leu-AMC fluorescence, 60 min. inhibition, % at 10.7 µM. hit rate 0.15% among 340,000. AID 652197, 2013;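 active = mean replicate inhibition of at least 30%, or all replicates individually reaching that 30% level; inactive = mean below 30% and not every replicate reaching it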;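 also: 0% = neutral control wells and 100% = L-leucinethiol positive control wells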
Ecoli rRNA inh – reduced GFP signal of wild-type E. coli, primary screen, bacterial rRNA inhibitor project, GFP/RFP fluorescence, OD600, single point; E. coli WT GFP vs humanized-ribosome RFP mutants, 24 h; hits give low values; DMSO median 0, no signal -100; GFP signal change (wild-type ribosome), % (test concentration not listed); hit rate 1.6% among 350,000;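 active = significant combined selectivity score with lowered wild-type GFP, culture density cut under 30%, mutant RFP and density less affected; inactive = any of these conditions unmet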
PvdQ inh – P. aeruginosa PvdQ acylase inhibitors, primary screen, biochemical, fluorescence, plate reader and imaging, single point; purified PvdQ acylase; inhibition, % at 10 µM; hit rate 0.063% among 340,000; AID 488965, 2010; in the data active = inhibition above about 30%, passing the limit was not always enough;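 also: 0% = vehicle neutral wells and 100% = reference inhibitor wells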
ARNT TACC3 PPI – disruptors of ARNT/TACC3 protein interaction, primary screen, biochemical, AlphaScreen, single concentration. Transforming acidic coiled-coil-containing protein 3 (Homo sapiens), Q9Y6A5. AlphaScreen His-ARNT PAS-B/GST-TACC3 binding, luminescence; TACC3 fragment carries E629A point mutation. inhibition, % at 9.99 µM. hit rate 0.66% among 390,000. AID 623870, 2012;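 active = mean inhibition of replicates at least 50% and at least half of replicates each reaching 50%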;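 also: 0% = complete ARNT plus TACC3 wells and 100% = ARNT alone without TACC3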
CFTR F508del cor – F508del CFTR correction, initial screen, CFBE line, single point. CFBE cells, YFP halide quenching; stimulated with forskolin plus potentiator P3; % fluorescence drop versus neutral controls. activity (quench increase), % at 7.58 µM. hit rate 0.36% among 350,000. AID 720511, 2013;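 active = mean added fluorescence quench of at least 8% versus neutral control, with both replicates also reaching 8%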;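 also: cells transiently co-express mutant CFTR-F508del with the halide-sensitive YFP; corrector assay measuring rescue of mutant channel to the surface after 24 h compound exposure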
Starred values were filed as active, the others as inactive; . = not tested or not shown.

SMILES	ERAP1 inh	Ecoli rRNA inh	PvdQ inh	ARNT TACC3 PPI	CFTR F508del cor
COc1ccc(CC(=O)N2CCc3ccccc3C2)cc1	5	2	13	3	-2
Cc1[nH]c2ccccc2c1C(=O)CN1C(=O)C(=O)N(CCC2=CCCCC2)C1=O	0	-1	-17	.	-2
COCC(=O)Nc1ccc2c(c1)OC[C@@H](C)N(C(=O)NC(C)C)C[C@H](C)[C@H](OC)CN(C)C2=O	.	2	.	.	3
CCC(=O)NC(c1cccs1)c1cc(Cl)c2cccnc2c1O (stereo not given)	1	4	-10	4	5
Brc1ccc(-c2nnc(-c3ccco3)o2)cc1	.	.	90*	4	.
CCC(=O)N1CCc2cc(S(=O)(=O)N(C)c3ccc(OC)cc3OC)ccc21	2	1	-5	-1	-2
Cc1cc(CNC(=S)Nc2ccc(Br)cc2Cl)nn1C	1	-47*	0	-5	-1
CN1CCC(NC(=O)c2cc(-c3cccc(Br)c3)nc3ccccc23)CC1	1	-23*	-11	2	0
CCN(c1ccccc1)S(=O)(=O)c1ccc(OC)c(NC(=O)c2ccccc2OC)c1	-3	2	-13	-5	-5
COc1cc2c(cc1NC(=O)c1ccco1)CCCC2	5	-32*	-2	-2	-2
C[C@@H]1CCCCO[C@H](CN(C)C(=O)NC2CCCCC2)[C@H](C)CN([C@@H](C)CO)C(=O)c2cc(NC(=O)Nc3cccc4ccccc34)ccc2O1	4	3	.	15	0
CO[C@H]1CN(C)C(=O)c2ccc(NC(=O)Nc3cccc(F)c3)cc2OC[C@H](C)NC[C@@H]1C	-4	-2	.	.	-3
O=C(Cc1ccncc1)N1CC[C@@H]2[C@H]1c1cc(-c3ccccc3F)ccc1N[C@@H]2CO	0	0	.	4	-1
Cc1ccc(S(=O)(=O)CCc2nnc(NC(=O)c3cnccn3)s2)cc1	.	.	-4	-1	.
N#Cc1cccnc1Nc1ccc(Cl)cc1	1	-2	32*	.	0
COc1ccnc(CSC(N)=Nc2ccccc2C(F)(F)F)c1	-1	-9	-8	26	.
C(=N\Nc1nc2ccccc2[nH]1)/c1ccccn1	-1	12	-6	.	0
Oc1ccc(-c2csc(-c3cccnc3)n2)cc1O	3	-17	-1	-2	1
CCCC(=O)N1CCN(c2ccc(NC(=O)c3ccc([N+](=O)[O-])o3)cc2Cl)CC1	-2	-39*	-5	3	-11
O=C(CNC(=O)c1cccs1)OCc1ccc(Br)cc1	-6	-26*	0	-3	0
C=C(C)Cn1c(=O)c2c(nc3n2CCCN3Cc2ccccc2)n(C)c1=O	2	-28*	2	5	2
CC1C(=O)OC(c2ccc(Br)cc2)C(C)(C)C1=O (stereo not given)	4	-43*	-14	-2	-7
CO[C@@H]1CN(C)C(=O)c2ccc(NC(=O)Nc3cc(F)ccc3F)cc2OC[C@H](C)N(C)C[C@H]1C	-1	-3	.	2	0
Cc1ccccc1NC(=O)c1c(C)nn(-c2ccccc2)c1Cl	-3	-1	3	-5	2
CCOC(=O)Nc1cc2c(c(N)n1)N=C(c1ccccc1)CN2	2	19	-9	8.7*	12*
SMILES	ERAP1 inh	Ecoli rRNA inh	PvdQ inh	ARNT TACC3 PPI	CFTR F508del cor
COc1ccc(/C=N/NC(=O)c2cc(C(C)(C)C)[nH]n2)cc1COc1ccc(F)cc1F	-2	-24*	-4	0	0
C[C@@H]1CN([C@@H](C)CO)C(=O)Cc2cc(NS(=O)(=O)c3cn(C)cn3)ccc2O[C@H]1CN(C)CC1CCCCC1	2	1	.	16	-2
Cc1ccnc(Nc2nc(-c3ccc(Cl)cc3)cs2)c1	0	10	-11	-6	8
CC1=C([N+](=O)[O-])C(c2ccccc2)C2=C(N1)c1ccccc1C2=O (stereo not given)	.	.	-6	18	.
O=C(C1CC1)N1CCCCN2[C@H](CO)[C@H](c3ccc(C#CC4(O)CCCC4)cc3)[C@@H]2C1	1	.	.	-2	-1
CC1CC(OCC(O)C[N+]2(C)CCOCC2)CC(C)(C)C1 (stereo not given)	109*	12	-12	-17	0
CCN(CC)C(=O)n1cnc(-c2ccccc2)c1-c1ccccc1	2	-11	-4	-5	.
O=C(NCCCN1CCOCC1)c1cc(S(=O)(=O)N2CCOCC2)c(Cl)cc1Cl	-1	11	0	-2	9.0*
C/C=C/c1ccc2c(c1)O[C@@H](CN(C)C(=O)NC1CCCC1)[C@H](C)CN([C@H](C)CO)S2(=O)=O	0	-1	.	1	.
COC(=O)C1=C(C)N(C)C(=NCc2ccc3c(c2)OCO3)NC1c1ccccc1 (stereo not given)	1	13	.	.	-2
Cc1c(C2Nc3ccccc3C2C)[nH]c2ccccc12 (stereo not given)	-1	-59	.	.	10*
Cc1cc(OCC(=O)O/N=C(\N)Cc2cccs2)ccc1Br	-1	-24*	-6	-3	4
COc1cc(C(N)=O)cc(Br)c1OCc1ccccc1	-2	-28*	-7	-5	-1
CC(C)(C)OC(=O)NCCC(=O)N/N=C/c1cccc2cccnc12	-7	-16*	-5	69*	2
C[C@@H]1CN([C@H](C)CO)S(=O)(=O)c2ccc(-c3ccc(F)cc3)cc2O[C@@H]1CN(C)C(=O)c1ccccc1F	2	-6	.	1	-1
C[C@@H]1CN([C@@H](C)CO)C(=O)c2cc(Br)cnc2O[C@H]1CN(C)C(=O)c1ccccn1	4	5	.	5	1
Cc1ccccc1-n1ncc2c(SCC(=O)N3c4ccccc4CC3C)ncnc21 (stereo not given)	-1	-26*	9	4	-3
O=C1CSc2ccc(S(=O)(=O)NCc3ccc(Cl)cc3)cc2N1	-3	-30*	-15	-7	-2
OCc1ccnc2c(O)cccc12	.	.	11	66*	.
CC(=O)N(C)C[C@@H]1Oc2cc(-c3ccccc3F)ccc2S(=O)(=O)N([C@H](C)CO)C[C@@H]1C	4	-7	.	4	-3
Cc1ccc(Cl)cc1N1CCN(C(=O)Cc2c(C(=O)O)[nH]c3ccccc23)CC1	0	-30*	-9	-4	2

Source: PubChem (Broad Institute)
